Laboratory results reported in PubChem BioAssay (NCI).
Compounds without any hit were thinned out: in the full panel of roughly 79,000, 15% have a hit. Unmarked numbers belong to inactive results. Calls of active or inactive are those of the source. Rule as the data show it: active = growth inhibition above about 70%; inactive = the rest. Where a SMILES comes first, the peptide text is derived from it. [ ]: non-standard residue; d: D form. The star is where a group is joined. Cbz = O=C(OCc1ccccc1)*; Dha = C=C(N)C(=O)O

Assays:
[1] = NCI Yeast Anticancer Drug Screen. Data for the rad50 strain (AID 155);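 also: 0% = growth of vehicle-only cultures of the same strain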; conditions: S. cerevisiae rad50 strain growth inhibition; at 50.0 µM; active compounds read high
Outline: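 Inhibition values express reduced yeast growth in compound-treated cultures relative to vehicle-treated controls.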

[2] = NCI Yeast Anticancer Drug Screen. Data for the mec2-1 strain (AID 157); conditions: S. cerevisiae mec2-1 strain, at 50.0 µM, active compounds read high
Outline: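 mec2-1 yeast strain, carrying an alteration in DNA damage repair or cell cycle control, was exposed to compounds; growth inhibition was measured relative to vehicle-treated controls.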

[3] = NCI Yeast Anticancer Drug Screen. Data for the sgs1 mgt1 strain (AID 161);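 also: 0% = growth of cultures given vehicle only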; conditions: S. cerevisiae sgs1 mgt1 strain, at 50.0 µM, active compounds read high
Outline: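 Percent growth inhibition was derived by comparing compound-exposed mutant yeast with vehicle-exposed cultures. The strain carries alterations in DNA damage repair.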

[4] = NCI Yeast Anticancer Drug Screen. Data for the cln2 rad14 strain (AID 165);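 also: 0% = growth equal to vehicle treated cultures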; conditions: S. cerevisiae cln2 rad14 strain, at 50.0 µM, active compounds read high
Outline: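 Yeast carrying cln2 and rad14 alterations (cell cycle control and DNA damage repair) were exposed to compounds. Growth inhibition was measured against vehicle-treated controls.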

[5] = NCI Yeast Anticancer Drug Screen. Data for the bub3 strain (AID 167); conditions: S. cerevisiae bub3 mutant strain, at 50.0 µM, active compounds read high
Outline: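 Steps: expose the mutant yeast strain to compound; grow alongside vehicle-treated cultures; measure growth; express inhibition against the vehicle cultures.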

[6] = NCI Yeast Anticancer Drug Screen. Data for the mlh1 rad18 strain (AID 175); conditions: S. cerevisiae mlh1 rad18 strain growth inhibition; at 50.0 µM; active compounds read high
Outline: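 Growth inhibition of the yeast strain was measured after compound exposure and expressed relative to vehicle-treated controls. The strain carries defined defects in DNA damage repair.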

SMILES | growth inhibition [1] | growth inhibition [2] | growth inhibition [3] | growth inhibition [4] | growth inhibition [5] | growth inhibition [6]
BrC1Cc2ccccc2C(Br)Cc2ccccc21 (stereo not drawn) | -7.65% | -5.1% | -1.05% | -47.5% | 4% | -9.6%
CC(C)=C/C(C)=N/NC(N)=O | 7.9% | -4.55% | -24.3% | -19.1% | -19.8% | -32.2%
Nc1cc(=O)[nH]c(N2CCN(c3ccccc3)CC2)n1 | 1.15% | -4.9% | -14.3% | 6.15% | 6.15% | 12.4%
OC1=CC(C2CCCCC2)CC(O)=C1 (stereo not drawn) | 2.95% | -0.65% | -4.75% | -7.9% | -59.5% | -17.1%
O=C(Nc1ncccn1)c1ccc(Cl)cc1Cl | -11.9% | 4.8% | 30.6% | -21.5% | 10.6% | 32.3%
CC(=O)Nc1cccc(S(=O)(=O)c2cccc(NC(C)=O)c2)c1 | -9.8% | -10.1% | -7.55% | -66.5% | 8.1% | -10.3%
CC(=O)C1(O)CCC2C3CCC4CC(=O)CCC4(C)C3C(=O)CC21C (stereo not drawn) | 4.4% | -24.8% | 2.25% | 27.9% | 13.6% | -10.6%
Cc1cccc2c1Oc1ccccc1C2NC(=O)c1ccc([N+](=O)[O-])cc1 (stereo not drawn) | -19.4% | -15.4% | -34.5% | -0.9% | -23.4% | -18%
COc1ccc(N=Nc2cc(OC)c(N=Nc3c(O)c4ccccc4[nH]c3=O)cc2OC)cc1 | 18.1% | 16.8% | 25.1% | 13.8% | -14.2% | 17.1%
CCCCCCC(=O)C/C(CCC(=O)N(Cc1ccccc1)Cc1ccccc1)=N\NC(N)=O | -6.65% | 2.75% | -14.8% | 3.75% | -6.65% | -20.8%
NC(N)=NC(Cc1ccccc1)C(=O)O (stereo not drawn) | -8.15% | -10% | 1.3% | -26.6% | -12.4% | 0%
C=C(Nc1ccc([N+](=O)[O-])cc1[N+](=O)[O-])c1c/c(=N\NC(N)=S)c2ccccc2o1 | 25.1% | -16% | -3.85% | 15.6% | 16.4% | 6.45%
O=C(O)/C=C/c1ccc(Oc2ccccc2C(=O)O)o1 | -3.45% | -7.15% | 5.05% | 2.3% | -1.2% | -2.25%
C=C(NC(=O)C(C)NC(=O)OCc1ccccc1)C(=O)N1CCCC1C(=O)NC(C)C(=O)NC (stereo not drawn) (Cbz-A[Dha]PA-NHMe; configuration not given here) | 3% | -3.95% | -5.05% | 3.4% | -4.35% | -2.4%
O=C(c1ccccc1)C1C(c2ccccc2)SC(c2ccccc2)CC1(O)c1ccccc1 (stereo not drawn) | 24.1% | 1.8% | 11.5% | 16.9% | -3.45% | 13.3%
Nc1ccccc1/C=C(\C(=O)O)c1ccccc1 | -19.9% | -4.45% | 14.8% | 12.4% | -0.6% | 11.4%
Nc1nc([O-])c([I+]c2ccccc2)c(=O)[nH]1 | -17.5% | -11.8% | 3.7% | -8.5% | 0.15% | -6.45%
CC(C)=C1C=CC=C1 | -8% | 0.65% | 1.6% | -5% | 9.4% | -6.95%
OCC1OC(n2cnc3c([Se]Cc4ccccn4)ncnc32)C(O)C1O (stereo not drawn) | 40% | -0.6% | 32% | -3.75% | -3.4% | 7.5%

SMILES | growth inhibition [1] | growth inhibition [2] | growth inhibition [3] | growth inhibition [4] | growth inhibition [5] | growth inhibition [6]
Cc1ccc2nc(N)nc(N)c2c1 | -12.9% | 7.15% | -8.4% | 3.25% | -10.6% | -3.8%
O=C(O)c1ccc(N2C(=O)c3ccccc3C2=O)cc1 | -19.1% | 4.8% | 1.95% | -10.1% | -18.3% | 41.9%
CCn1cc(C(=O)O)c(=O)c2ccc(-c3cn[nH]c3C)nc21 | 44.5% | 34.1% | 34.6% | 4.45% | 12.2% | 29.9%
CCN1C(=O)CS/C1=N/NC(=O)C(O)(c1ccccc1)C1C=CC=CC1 (stereo not drawn) | -9.6% | -21.1% | 2.6% | 10.3% | 0.25% | 4.75%
CSc1cnn(CCC#N)c(=O)n1 | 16.4% | 14.1% | 19.9% | 2.4% | 15.7% | 2.35%
Nc1c(Cl)cc(C(=O)NC2CC2)cc1Cl | -13.1% | -27.8% | -11.2% | -4.8% | -26.6% | -24.9%
O=C1CCCCC1C(Nc1ccccc1)c1ccccc1 (stereo not drawn) | 2.95% | -6% | -10.7% | 15.8% | -2.6% | 17.1%
O=C1CCC(N2C(=O)C3CCCCC3C2=O)C(=O)N1 (stereo not drawn) | -0.2% | 12.3% | 18.9% | 1.7% | 8.5% | -14.5%
c1cncc(C2c3[nH]c4ccccc4c3CCN2CCN2CCCCC2)c1 (stereo not drawn) | -32.8% | -46.5% | -9.4% | -4.35% | -37.5% | -34.4%
O=c1cc(C(Br)(Br)Br)[nH]c2ccccc12 | 19.4% | 3.25% | 9.45% | -5.7% | 4.55% | 18%
CCOC(OCC)c1ccc(O)cc1 | -4.4% | 3.15% | 20.3% | -19.2% | -2.2% | 12.1%
ON=C1CCN(c2ccccc2)CC1 | 10.3% | -30.5% | -10.4% | -44.1% | 1.6% | -18.4%
CCCNC(=O)Nc1ccccc1OCC | -3.6% | -5.55% | -8.6% | -68% | 13.2% | -5.25%
C/C([O-])=C(/c1nc(-c2ccc([N+](=O)[O-])o2)no1)[n+]1cc(C)ccc1C | 19.3% | 14% | 18.9% | 21.3% | 7.55% | 16.1%
CCNC1=C(OC)C(=O)C(NCC)=C(OC)C1=O | -6.2% | 7.25% | 2.6% | -33.6% | 5.3% | -5.8%
CCCCCCCCCCCC(=O)N/N=C(\c1ccccc1)c1ccc(Cl)cc1 | 91.5% (active) | 88.2% (active) | 93.5% (active) | 86.9% (active) | 76.5% (active) | 91.3% (active)
CCCC1(C(OC)OC)NC(=O)N(Cc2ccccc2)C1=O (stereo not drawn) | 4.45% | -5.15% | 5.15% | -19.7% | -2.1% | 4.75%
C=C1c2nc3ccccc3n2C=C(c2ccc(Cl)cc2)N1c1ccccc1 | -4.65% | 23.4% | -10.7% | 9.7% | -1.6% | 33.5%
CCCCCCC1OCCO1 | 29.8% | 2.8% | 16.5% | -12.8% | -4.8% | 15.1%
